These results are taken from the supplement of paper PMC11417369.

The full ranking holds about 25,000 sequences; the median of “ln(normalized median fluorescence intensity)” is about 7.1, and the highest 2% start at about 10. For the sample, the highest values were picked, then their nearest neighbours and some sequences at random.

The test system of this assay is PfSIP2 AP2 domain 1 (GST-tagged). Put plainly: gcPBM binding intensity (ln(normalized median fluorescence intensity)); higher = stronger DNA binding. The essentials:
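In this array assay, P. falciparum DNA-binding domains with a GST tag, expressed in E. coli, were applied for 1 h to primer-extended double-stranded 36-bp intergenic genomic probes and negative controls on an Agilent 4 × 180k array. Bound protein was visualised with Alexa488 anti-GST antibody at 488 nm. Binding intensity is the highest Masliner-normalised natural-log median intensity across replicate spots of either probe orientation.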
On to “TCTACAAAATTATCATGTACATATTATTATAATTAT [XGTACX_site6585]”, for which the “gcPBM binding intensity (ln)” value worked out at 7.28.

As to “TTTCTAATTTATATCACACACATATAAATATAGTAA [CACACA_site6210]”, the “gcPBM binding intensity (ln)” value came out at 7.19.

In the case of “AGGTGTCATAGATGCACACAAAAGTAACACGCACCT [CACACA_site4418]”, the “gcPBM binding intensity (ln)” value was 9.65.

In the case of “AAACAATTTGGGTGTACACATGATACGTTCGATGAG [CACACA_site5160]”, the “gcPBM binding intensity (ln)” value worked out at 7.18.

Take “ATTTTTTATATTTAGTGTACATGTTTTAATTTATAA [XGTACX_site7512]”: the “gcPBM binding intensity (ln)” value amounted to 7.29.

Take “CCTTAAAATAAGATATGTACGCAAAGGAAAACAAAG [XGTACX_site6057]”: the “gcPBM binding intensity (ln)” value amounted to 7.62.

Regarding “CCTAAAGTGTAAAATTCACACACATATATATATATA [CACACA_site8385]”, the “gcPBM binding intensity (ln)” value came out at 8.94.

Consider “GGACATTTTTATAAGGTGCACGGTTTTGATATTACT [GTGCAC_site9892]”, for which the “gcPBM binding intensity (ln)” value came out at 11.1.

On to TGTTAAAATTATTTGGTGCACTTGTTTTACCTTATT, for which the “gcPBM binding intensity (ln)” value came out at 11.3.

With GGTATTTATGGACGCGTGCACACACATATGAACAAA, the “gcPBM binding intensity (ln)” value was 9.35.

For TTTTTTTTGATTTGTTTGCACTTATTTCCACAATAA, the “gcPBM binding intensity (ln)” value turned out to be 8.23.

On to “AATATTTTAAGGCACACACACAAAAAAAAAAAAAAA [CACACA_site2890]”, for which the “gcPBM binding intensity (ln)” value came to 7.22.

Turning to “ATCATATTTATGTTGGTGCATTATACATAAAGTTTA [GTGCAC_site9574]”, the “gcPBM binding intensity (ln)” value came out at 10.2.

On to “AAAAAAAAAAAAAGTGCACACTTTTAATATAAATAT [CACACA_site3314]”, for which the “gcPBM binding intensity (ln)” value was 10.8.

As to “TATAAAAAAAATTGCACACATATTATACAGGACGAC [CACACA_site701]”, the “gcPBM binding intensity (ln)” value came to 7.96.

For the sequence “GAATAAAGGAGAGGCACACATATATATATATATATA [CACACA_site2452]”, the “gcPBM binding intensity (ln)” value turned out to be 9.61.

For “AAAAAATTAACGAGTGCACACATATTTAGATAAAAT [CACACA_site8958]”, the “gcPBM binding intensity (ln)” value was 10.6.

Regarding “TTTATTTTAAAATATAGTACGCAAATAAAAATAAAT [XGTACX_site7783]”, the “gcPBM binding intensity (ln)” value stood at 7.33.

As to “AATAATGAAAAATCAAATAACCTAAATTACAACTGT [XGTACX_negctrl_site65]”, the “gcPBM binding intensity (ln)” value was 6.91.

On to ACTAATAACAAAAGCTTGCACTTTTTTTTTCCTAAT, for which the “gcPBM binding intensity (ln)” value turned out to be 7.82.

In the case of “TACATATTTTGTATATATTATTTATTTTATTAGTTT [XGTACX_negctrl_site85]”, the “gcPBM binding intensity (ln)” value came out at 6.74.

Consider “TTTTTTTTTGGGGGTGCATGCAAGACATATATTTAA [TGCATGCA_site228]”, for which the “gcPBM binding intensity (ln)” value is 11.6.

Take “AATTATATTTAGTATATGCACACTTTATGTTTGTTA [CACACA_site2025]”: the “gcPBM binding intensity (ln)” value came to 7.9.

For the sequence “TATCTTATAAACTCTGCACACATAATATATTAAATG [CACACA_site8587]”, the “gcPBM binding intensity (ln)” value came to 9.1.

As for “TTTTTTTAAATATACACACACATTTATACAGATATA [CACACA_site5811]”, the “gcPBM binding intensity (ln)” value is 7.12.

For “ACGTAAACATGTAGAAGGCATTACACAATGGTATAC [TGCATGCA_negctrl_site512]”, the “gcPBM binding intensity (ln)” value was determined as 6.75.

Take “GAATTATAAATTATAGTGCATAAAATTATGGCATAA [GTGCAC_site9938]”: the “gcPBM binding intensity (ln)” value stood at 8.52.

Regarding “ATTTTTCTAAAATACTGTACAAAGGTGCATAAAAAG [XGTACX_site4425]”, the “gcPBM binding intensity (ln)” value was determined as 11.5.

On to “AAAACAATAATATACTGTACATATATATAATAACAT [XGTACX_site6188]”, for which the “gcPBM binding intensity (ln)” value stood at 7.13.

For “AATAAATAAATAAATAAATATATATATATATATATA [GTGCAC_negctrl_site224]”, the “gcPBM binding intensity (ln)” value worked out at 9.48.

On to CATTATGTACAAAAAGTGCAATATATATTAACACTG, for which the “gcPBM binding intensity (ln)” value was 8.23.

Take “AAATAAAAATTAAAAAAATAGAAACGAATTGAATGC [TGCATGCA_negctrl_site365]”: the “gcPBM binding intensity (ln)” value stood at 7.2.

As for “TATTAAATATATATTACATGCAAAAAAAAAAAACAA [TGCATGCA_site705]”, the “gcPBM binding intensity (ln)” value is 7.13.

Consider “TTATACCATATTTATAGTACGTACAAATAAATCAAT [XGTACX_site4975]”, for which the “gcPBM binding intensity (ln)” value was 7.3.

“AAAAAAAAAAAAAACACACACATGCACCTCATATTA [CACACA_site556]”: the “gcPBM binding intensity (ln)” value was 11.4.

As to “ATAATAAAAATAAGAGAATAAAAATGCAATTTAATG [CACACA_negctrl_site878]”, the “gcPBM binding intensity (ln)” value is 6.81.

With “AAATATAAACTCAGCACACAAACATATATATGTCAT [CACACA_site4004]”, the “gcPBM binding intensity (ln)” value turned out to be 6.91.

On to “AATTGAGAAGTGTGTTGTACATAATGGCACATACCT [XGTACX_site1370]”, for which the “gcPBM binding intensity (ln)” value amounted to 7.22.

Take “TACAAATATATATGCACACACATATACATACATATA [CACACA_site2182]”: the “gcPBM binding intensity (ln)” value is 7.31.

As to “TATATATATAAGTGCACACTGAACCAAGAAAATTAT [CACACA_site3008]”, the “gcPBM binding intensity (ln)” value is 10.5.

On to “TTTTTTATGCTAACTTCTTTTTCCTTATAAAATTGG [TGCATGCA_negctrl_site598]”, for which the “gcPBM binding intensity (ln)” value is 7.06.

In the case of “AGGTGCTTAATATATACACACATACAGATATATATA [CACACA_site5552]”, the “gcPBM binding intensity (ln)” value turned out to be 7.6.

GATGTTTCTATTTTAGTGCATTTTAAATAAATAAAT: the “gcPBM binding intensity (ln)” value came out at 9.4.

“AAAAAAAAAAAAAACACACACATGCACATCATATTA [CACACA_site4467]”: the “gcPBM binding intensity (ln)” value turned out to be 7.43.

With “TCTTTAAAAAAAAAAAAAAAAAATTCCAAATAAATA [TGCATGCA_negctrl_site538]”, the “gcPBM binding intensity (ln)” value turned out to be 6.72.

As for “AAATACATAACTTAAAATTTGTTCATATCTATACAT [TGCATGCA_negctrl_site249]”, the “gcPBM binding intensity (ln)” value is 6.94.
